Compound activity as filed in PubChem.
Sampled rows, rich in hits. Any-hit rate of the full collection: about 3.5%.
MITF inh – blocks human microphthalmia-associated transcription factor; AlphaScreen MITF homodimerization, bead proximity signal; inhibition, % at 2.6 µM; 0.91% of 650,000 active; in the data active = inhibition above about 50%
FBW7 act – human FBW7 E3 ligase activation, primary screen. Q969H0. AlphaScreen FBW7–phospho-cyclin E peptide binding, activator screen. normalized activity (activation), % at 26.1 µM. 0.13% of 650,000 active. AID 1259310; in the data active = normalized activity above about 1.9%;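 note: purified mutant Fbw7 with reduced substrate affinity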
Target sequence (Q969H0 whole entry, looked up): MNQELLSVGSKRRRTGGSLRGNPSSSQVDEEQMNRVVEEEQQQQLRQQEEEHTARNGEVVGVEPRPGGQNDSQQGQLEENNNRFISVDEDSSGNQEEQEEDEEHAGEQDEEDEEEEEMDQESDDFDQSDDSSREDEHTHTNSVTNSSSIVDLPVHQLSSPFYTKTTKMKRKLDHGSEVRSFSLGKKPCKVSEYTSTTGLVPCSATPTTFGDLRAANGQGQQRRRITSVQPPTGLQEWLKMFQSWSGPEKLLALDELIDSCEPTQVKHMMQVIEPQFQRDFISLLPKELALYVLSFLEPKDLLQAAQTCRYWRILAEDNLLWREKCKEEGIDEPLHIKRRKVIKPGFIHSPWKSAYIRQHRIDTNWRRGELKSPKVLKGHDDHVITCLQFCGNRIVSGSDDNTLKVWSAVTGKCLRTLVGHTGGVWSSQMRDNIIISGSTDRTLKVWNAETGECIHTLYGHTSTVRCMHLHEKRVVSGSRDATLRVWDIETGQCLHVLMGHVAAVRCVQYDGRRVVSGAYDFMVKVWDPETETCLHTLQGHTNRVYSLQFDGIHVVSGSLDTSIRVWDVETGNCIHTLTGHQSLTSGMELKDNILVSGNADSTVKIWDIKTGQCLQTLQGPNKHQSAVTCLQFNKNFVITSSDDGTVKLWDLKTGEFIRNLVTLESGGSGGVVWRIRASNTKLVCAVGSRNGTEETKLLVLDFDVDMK
GPR151 activ – human GPR151 activation; Q8TDV0; PathHunter beta-arrestin GPR151 cells, luminescence; activation, % at 11.2 µM; 1% of 650,000 active; AID 1508602; in the data active = activation above about 4.9%
TEAD-YAP block – TEAD-YAP interaction inhibition; 1.4% of 640,000 active; inhibition, % at 9.12 µM; HEK-TIYL cells, TEAD-Gal4/YAP UAS-luciferase luminescence; in the data active = inhibition above about 32%
Large screens that a line does not name were inactive.

CN1CCN(c2ccc(-c3nc(NCCO)c4ncn(-c5ccccc5)c4n3)cc2)CC1	TEAD-YAP block 73
COc1ccc(C(=O)Nn2c(SCC(=O)N3CCC(C)CC3)nc3ccccc3c2=O)cc1	TEAD-YAP block 82
CCCOC(=O)c1c(C)oc2c1cc(NS(=O)(=O)c1ccc(OCC)cc1)c1ccccc12	TEAD-YAP block 52.7
COc1ccc(CCNc2nc(Nc3nccc4ccccc34)nc3c2ncn3C2CCCCC2)cc1	TEAD-YAP block 33
O=C(Nc1cccc2ccccc12)c1cc(Cl)ccc1O	TEAD-YAP block 64
Cn1cccc1/C=C1\CS/C(=C\c2cccn2C)C1=O	MITF inh 68
Cc1cnc(Nc2cccc(N(C)C)c2)nc1Nc1ccc(N2CCOCC2)cc1	TEAD-YAP block 66
C=CCN(CC=C)C(=O)c1ccc(N2C(=O)c3ccccc3C2=O)cc1	none
COc1cc(Nc2cc(C)nc(Nc3ccccc3)n2)cc(OC)c1OC	TEAD-YAP block 47
Cc1ccccc1OCC(O)Cn1c(SCC(C)O)nc2c1c(=O)[nH]c(=O)n2C (centres undefined)	none
O=C(CN1C(=O)NC(c2ccccc2)(c2ccccc2)C1=O)Nc1cccc2ccccc12	none
O=C(N=c1sn2c(c1[N+](=O)[O-])CCCCC2)c1ccccc1	TEAD-YAP block 84
COc1cc(C2CC(=O)Nc3cc4c(cc32)OCO4)c(Br)c(OC)c1OC (centres undefined)	TEAD-YAP block 51
COc1cc(Nc2nc(NCCCN3CCCC3=O)c3ncn(-c4ccccc4)c3n2)cc(OC)c1OC	TEAD-YAP block 49
CCc1ccc(/C=C2\SC(=S)N(CCCC(=O)N(CC)CCO)C2=O)cc1	none
O=S(=O)(CCOc1ccccc1)Nc1ccc2c(c1)Cc1ccccc1-2	none
COc1cc(C(=O)COC(=O)Cc2ccsc2)cc(OC)c1OC	none
CCOc1ccc(NC(=O)Cn2cc(C(=O)c3ccccc3)c(=O)c3cc(Cl)ccc32)cc1	FBW7 act 2.7
O=C(Oc1ccc(OC(=O)c2ccc3c(c2)C(=O)N(c2cccc(O)c2)C3=O)cc1)c1ccc2c(c1)C(=O)N(c1cccc(O)c1)C2=O	none
COc1ccc2nc(C3COc4ccccc4O3)nc(Nc3cccnc3)c2c1 (centres undefined)	none
COC(=O)c1ccc2c(c1)C(=O)/C(=C/c1ccccc1OC)O2	none
CCOC(=O)c1sc(NC(=O)/C=C/C(=O)O)c(C(=O)OCC)c1C	none
O=[N+]([O-])c1ccc(N/C(=N\S(=O)(=O)c2ccc(Cl)cc2)c2ccccc2)cc1	none
COc1ccc(C(=O)NCc2ccc(S(N)(=O)=O)cc2)cc1OC	FBW7 act 2.4
CN(C)c1cccc(-c2cnc3ccc(NCc4ccc(F)cc4)nn23)c1	none
O=C1/C(=C\c2ccccc2)N=C(c2ccccc2)N1c1ccc(Cl)cc1Cl	none
CCOc1ccc(NC(=S)c2ccccn2)cc1	TEAD-YAP block 74.8
c1ccc(OCCNCCN2CCOCC2)cc1	none
Cc1cc2nc3ccc(N(C)C)cc3nc2cc1N	MITF inh 57.8, TEAD-YAP block 32.4
CC(=O)N1CC(C)Sc2cc(S(=O)(=O)N3CCN(Cc4ccccc4)CC3)ccc21 (centres undefined)	TEAD-YAP block 49
COC(=O)c1ccc(NC(=O)CN(c2ccc(OC)cc2OC)S(=O)(=O)c2ccccc2)cc1	none
Cc1nnc(N/N=C/c2c(O)ccc3ccccc23)[nH]c1=O	TEAD-YAP block 89
COc1ccc(/C=N/Nc2ncnc3nc[nH]c23)cc1O	TEAD-YAP block 37
FC(F)(F)c1ccc(Nc2nc(NCCN3CCOCC3)c3[nH]cnc3n2)cc1	none
COc1ccc2nc(NC(=O)c3sc4nc(C)ccc4c3N)sc2c1	TEAD-YAP block 39
CCCOc1ccccc1C1C2=C(CCCC2=O)N(CC(=O)O)C2=C1C(=O)CCC2	none
O=C(/C=C/c1ccc2c(c1)OCCCO2)c1cc([N+](=O)[O-])ccc1O	TEAD-YAP block 78.6
N#Cc1cc2cc3c(cc2nc1SCC(=O)Nc1ccc(F)cc1)OCO3	none
CCOC(=O)C1=C(C)Nc2nc(-c3cccs3)nn2C1c1ccc(C#N)cc1 (centres undefined)	none
COc1ccccc1OCc1nc2ccc(-c3cn[nH]c3C)cc2c(=O)[nH]1	TEAD-YAP block 38
Cc1ccc(NC(=O)c2c(NC(=O)c3ccccc3)sc3c2CCCC3)cc1C	none
O=C(NC1CCCCC1)NC1CCN(Cc2nnnn2Cc2ccco2)CC1	none
CCOc1ccc2nc(N3CCC(C(=O)O)CC3)sc2c1	TEAD-YAP block 58.0
CCN(CC)c1cc(-c2ccccc2)nc(-c2ccccn2)n1	TEAD-YAP block 47
CC(=O)c1ccc(-c2nnc(CCC(=O)N(C)Cc3nc4ccccc4[nH]3)o2)s1	none
C=CCN1C(=S)N(c2ccc(C)cc2)C2CS(=O)(=O)CC21 (centres undefined)	none
O=C1CSC(=S)N1c1ccc(F)cc1	none
CC(NC(=O)c1cnc2ccccn12)c1ccc(F)cc1 (centres undefined)	FBW7 act 2.8
COc1cc(Nc2nc(Nc3ccc(-n4ccnc4)cc3)nc3c2ncn3-c2ccsc2)cc(OC)c1OC	TEAD-YAP block 44
COc1ccnc(N2CCC(Oc3ccc(-c4ccc(N(C)C)nc4)cc3)CC2)n1	TEAD-YAP block 60.7
Cc1[nH]c2ccccc2c1C(=O)CN(C)C	none
Clc1ccc(OCc2nc(-c3cccnc3)no2)c(Br)c1	none
CCOc1ccccc1NC(=O)CN(CCc1ccccc1)S(=O)(=O)c1ccc(OC)c(OC)c1	none
O=C1OC(c2cccc(Cl)c2)=N/C1=C\c1ccccc1	TEAD-YAP block 73
CC(C)c1ccc(NS(=O)(=O)c2cccc3cnccc23)cc1	TEAD-YAP block 56.5
COc1ccc(S(=O)(=O)NCCCCN2CCOC(c3ccccc3)C2)cc1Cl (centres undefined)	none
C=CCN1C(=O)/C(=C/c2cc(Cl)c(OS(C)(=O)=O)c(OC)c2)SC1=S	none
C=CCc1cccc(OC)c1OCCCNCCO	none
O=C(CN1CCC(O)(c2ccccn2)CC1)Nc1ccc(N2CCCCC2)cc1	none
CC1CCCN(C2=NC(=O)/C(=C\c3ccc(O)cc3)S2)C1 (centres undefined)	TEAD-YAP block 61.0
CC(C)Oc1ccc(CC(=O)c2ccc(O)cc2O)cc1	TEAD-YAP block 66.3
CN(C)c1ccc(-c2ccc(OC3CCN(CCc4ccccn4)CC3)cc2)cn1	TEAD-YAP block 52.9
COc1ccc(C(=O)Nn2c(SCc3ccc(C)cc3)nc3ccccc3c2=O)cc1	TEAD-YAP block 38
Cc1cccc(N=C2NC(=O)/C(=C\c3ccc(N(C)C)cc3)S2)c1	TEAD-YAP block 42
COc1cccc(CC(=O)Nc2ccc3ccccc3c2)c1	none
Cc1[nH]c(=O)[nH]c(=O)c1NC(=O)c1sc2nc3ccc(C(C)C)cc3cc2c1N	TEAD-YAP block 79
O=C1CCCN1CCn1cnc2c(NCCN3CCOCC3)nc(-c3ccc(N4CCOCC4)nc3)nc21	none
CN(C)c1ccc(Nc2nc(NCC3CCCO3)c3ccccc3n2)cc1 (centres undefined)	MITF inh 60
Cc1cnc(Nc2ccc(N3CCNCC3)cc2)cc1Nc1ccccc1C(N)=O	TEAD-YAP block 33
COc1cccc(/C=N/Nc2ncc(C)c(=O)[nH]2)c1O	MITF inh 86, TEAD-YAP block 87
Cc1cc2[nH]c(=S)n(Cc3ccccc3Cl)c2cc1C	TEAD-YAP block 50
c1ccc(-n2cnc3c(NCc4nc5ccccc5[nH]4)nc(Nc4ccc(-n5ccnc5)cc4)nc32)cc1	TEAD-YAP block 56.9
Cc1ccc(CN2CCN(CC(=O)NCc3ccc(F)cc3)C2=O)cc1	none
COC(=O)c1ccc(NC(=O)CSc2ncn[nH]2)cc1	FBW7 act 2.4
